FBPA Giardia inh – inhibitors of Giardia lamblia fructose-1,6-bisphosphate aldolase; A8B2U2; purified Giardia FBPA; Potency, µM (top dose mostly 59.6 µM), without a hit: top-dose activity, negative = inhibition, actives largely listed as inhibitors; 290,000 tested, 0.71% active; AID 2451; also: potency is read from the fitted curve at half-maximal effect; % is scaled to controls: 0 for no effect and ±100 for the full control effect; nearly all actives have a fitted effect of over 55% in size
Target sequence (A8B2U2 whole entry, looked up): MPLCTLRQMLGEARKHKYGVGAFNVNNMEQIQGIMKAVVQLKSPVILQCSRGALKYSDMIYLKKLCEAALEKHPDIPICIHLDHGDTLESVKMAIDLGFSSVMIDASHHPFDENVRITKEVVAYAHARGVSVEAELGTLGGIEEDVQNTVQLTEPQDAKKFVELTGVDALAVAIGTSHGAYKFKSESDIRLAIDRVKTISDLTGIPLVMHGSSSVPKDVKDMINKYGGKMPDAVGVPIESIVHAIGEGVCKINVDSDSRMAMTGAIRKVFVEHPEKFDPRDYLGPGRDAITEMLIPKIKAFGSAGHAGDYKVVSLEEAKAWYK
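40 nM FBPA preincubated 10 min at RT with compound (up to 57.5 uM final), then substrate plus GAPDH/TPI/NAD/arsenate coupling and diaphorase/resazurin added. Fluorescence read after 20 min at RT, 525/598 nm.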
LmPK inhibitor – blocks Leishmania mexicana pyruvate kinase activity. Q27686. purified LmPK, Kinase-Glo ATP luminescence, 1 h. Potency, µM (top dose mostly 57.5 µM), without a hit: top-dose activity change, negative = inhibition, most hits filed as inhibitors. 290,000 tested, 0.37% active. AID 1721; also: potency is read from the fitted curve at half-maximal effect; % is scaled to controls: 0 for no effect and ±100 for the full control effect
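Purified LmPK (0.1 nM) converted ADP (0.1 mM) to ATP with PEP (0.5 mM) in imidazole buffer pH 7.2 with KCl and MgCl2, 1 h at room temperature. ATP was read by Kinase-Glo luminescence; data normalized to uninhibited and no-enzyme controls.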
RE007 growth inh – less growth of the S. pombe RE007 Vpr strain; S. pombe RE007 Vpr strain, BacTiter-Glo ATP luminescence, 24 h; Potency, µM (top dose mostly 92.2 µM), for inactives: at the top dose activity change, negative = less growth, usual class: inhibitors; 360,000 tested, 0.21% active; AID 651644; active = well fitted falling curve with a large enough effect; inconclusive = small, poorly fitted or top-dose-only effect; inactive = no such curve, though single readings can be large or run the other way; also: potency is read from the fitted curve at half-maximal effect; % is scaled to controls: 0 for no effect and ±100 for the full control effect; nearly all actives have a fitted effect of over 50% in size
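Fission yeast RE007 carrying one integrated HIV-1 vpr copy, seeded at OD 0.01 in PMG+AL medium with 23 nL pinned compound. Grown 24 h at 30 degrees; viability read by BacTiter-Glo luminescence after 5 min.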
Shiga inhibitor – inhibitors of Shiga toxin in Vero cells | inhibition, % at 38.7 µM | AID 2315 | Vero cells, Shiga toxin protein synthesis inhibition reporter | 290,000 tested, 9.2% active; in the data active = inhibition mostly above about 28%, no sharp cut-off; inactive = mostly below about 43%; also: 0% is about no effect
Tb PYK inh – blocks Trypanosoma brucei pyruvate kinase | 410,000 tested, 0.12% active | TbPYK enzyme, Kinase-Glo Plus ATP luminescence, 45 min | Q57TT1 | AID 624173 | Potency, µM (highest dose often 76.8 µM), inactives show top-dose activity, negative = inhibition, most hits filed as inhibitors; also: potency is read from the fitted curve at half-maximal effect; % is scaled to controls: 0 for no effect and ±100 for the full control effect; nearly all actives have a fitted effect of over 50% in size
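T. brucei PYK with substrate was exposed to pin-transferred compounds across a concentration series, then started with 130 uM ADP (final). After 45 min at room temperature, Kinase-Glo Plus luminescence was read, normalized and curve-fitted.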
CHX counter – affects cycloheximide protein synthesis inhibition readout, counter-screen; cell reporter, cycloheximide protein synthesis inhibition counterscreen; max response, %; AID 2314; 300,000 tested, 12% active; in the data active = max response mostly above about 13%, no sharp cut-off; inactive = mostly below about 14%; also: read at 38.3 µM for the half of the compounds with a filed dose; 0% is about no effect
* hit, by the source's call; ? = inconclusive; . = no result shown; [ ] = another dose, or the depositor's remark. Only a selection was taken, and hits are over-represented in it overall. Unless noted, calls follow the shape of the dose curve; as a rule, active = well fitted curve in the direction sought with a large enough effect; inconclusive = small, poorly fitted or top-dose-only effect, or another doubt; inactive = no such curve, though single readings can be large; an effect the other way counts as inactive or inconclusive.

SMILES	FBPA Giardia inh	LmPK inhibitor	RE007 growth inh	Shiga inhibitor	Tb PYK inh	CHX counter
CCOC(=O)c1sc(NC(=O)c2cc3ccccc3o2)nc1C	2.3%	-1.0%	-16.6%	60.6*	0.7%	39.7*
Cc1cccc(C)c1N1CCN(C(=O)Nc2ccc3c(c2)OCCO3)CC1	-4.2%	12.3%	12.1%	55.6*	-12.4%	45.3*
Oc1c(C(c2ccc(Cl)cc2Cl)N2CCCC2)sc2nc(-c3ccco3)nn12 (configuration not stated)	.	.	.	.	1.7%	.
O=C(c1ccc([N+](=O)[O-])cc1)N1CCN(C2=NS(=O)(=O)c3ccccc32)CC1	3.9%	-6.8%	-6.2%	-4.6	-22.0%	1.4
COc1ccc(NC(=O)Nc2nnc(N(C)C3CCCCC3)s2)c(OC)c1	.	.	.	.	-3.6%	.
Cc1ccccc1NC(=O)COc1ccc(Br)cc1C	0.2%	3.3%	-6.7%	54.4*	0.2%	41.1*
CC1Cc2ccccc2N1C(=O)c1nn(C)cc1Br (configuration not stated)	-1.8%	0.6%	-11.6%	-1.5	-6.6%	9.3*
CCc1ncc(CN2CCCCC2C(=O)Nc2ccc(Oc3ccccc3)nc2)cn1 (configuration not stated)	.	-2.5%	0.7%	7.3	-0.8%	0.6
CN(C)c1ccc(/C=C/C(=O)c2cccnc2)cc1	-2.7%	-29.2%	-28.6%	72.0*	-4.6%	41.7*
Cn1cc(/C=C2\C(=O)NC(=O)N(c3ccccc3)C2=O)c2ccccc21	1.2%	11.8%	3.8%	-9.5	-2.0%	-5.3
COC(=O)c1ccccc1NC(=O)c1noc2c1CCC2	-11.8%	5.3%	8.2%	-4.6	-10.3%	0.9
Nc1cc(C(=O)O)ccc1N1CCCCC1	-21.4%	8.1%	4.7%	3.2	-4.1%	-2.9
O=C(Nc1nccs1)c1sc2cc(Cl)ccc2c1Cl	4.8%	-0.4%	0.0%	63.1*	-10.8%	38.5*
CCOC(=O)c1c(S(=O)(=O)N2CCN(c3ccc(C(C)=O)cc3)CC2)c(C)n(C)c1C	9.6%	-7.1%	-7.0%	-2.3	1.9%	2.2
COc1cccc(-c2nc3sc4c(c3c(=O)[nH]2)CCCCC4)c1	2.2%	-5.9%	-24.6%	75.0*	-3.7%	21.0*
O=C(CSc1nc2c([nH]c3ccccc32)c(=O)n1-c1ccccc1)Nc1cccc(C(F)(F)F)c1	.	.	.	.	3.8%	.
Cc1noc(C)c1COc1ccccc1C(=O)N1CCN(S(=O)(=O)c2ccc(C(C)C)cc2)CC1	.	.	3.7%	.	-0.4%	.
CCC(C)(C)NC(=O)CN(C(=O)CCC(=O)Nc1nccs1)c1ccc2c(c1)OCCO2	4.1%	3.6%	-2.4%	57.4*	0.0%	50.9*
COc1ccccc1N(CC(=O)N1CCCCC1C)S(=O)(=O)c1ccc(Cl)cc1 (configuration not stated)	.	.	-9.6%	.	-3.7%	.
C/C(=N\NC(=O)c1ccc(-n2cnnn2)cc1)c1ccc(C)cc1	.	.	5.2%	.	1.4%	.
CCS(=O)(=O)N1Cc2ccccc2CC1C(=O)Nc1ccc(F)cc1 (configuration not stated)	3.3%	4.7%	8.5%	36.0*	-1.0%	24.3*
NC(=S)Nc1ccc2cn[nH]c2c1	-7.3%	-4.9%	-2.9%	-7.1	-6.3%	-0.8
Cc1cc2nc(C3CCCN(C(=O)NCc4ccccc4)C3)[nH]c2cc1C (configuration not stated)	.	-2.1%	-2.6%	47.1	2.0%	34.5*
O=C(CS(=O)CC(=O)Nc1cccnc1)Nc1ccc(F)cc1 (configuration not stated)	-0.3%	4.2%	5.8%	20.2	4.7%	-3.7
Cc1ccc(O)c(-c2cc(C(=O)Nc3cccnc3)[nH]n2)c1	2.5%	-3.8%	2.6%	79.8*	2.2%	31.1*
Cc1ccc(C(=O)CNc2cccc(Cl)c2)cc1	-1.3%	-2.1%	-6.8%	30.0	1.9%	30.0
COc1ccc2nc(SCc3cccc(C)c3)nc(C)c2c1	-1.0%	6.8%	14.9%	61.7*	-2.6%	27.2*
COCCCN1C(=O)c2ccc(C(=O)Nc3cccc(OC)c3)cc2C1=O	11.1%	-26.7%	0.3%	53.4*	-8.4%	37.2*
Cc1ccc(OC(=O)COc2ccccc2C)c(-n2nc3ccccc3n2)c1	0.7%	?	-9.0%	69.4*	-8.4%	42.7*

Screens from PubChem.
